Compound activity (PubChem BioAssay)
Giardia FBPA inh: blocks Giardia fructose-bisphosphate aldolase activity | A8B2U2 | purified Giardia FBPA | Potency, µM (highest dose often 59.6 µM), without a hit: at the highest dose activity, negative = inhibition, most hits filed as inhibitors | actives 0.71% (n = 290,000); also: potency is read from the fitted curve at half-maximal effect; % is scaled to controls: 0 for no effect and ±100 for the full control effect; nearly all actives have a fitted effect of over 55% in size
Target sequence (A8B2U2 whole entry, looked up): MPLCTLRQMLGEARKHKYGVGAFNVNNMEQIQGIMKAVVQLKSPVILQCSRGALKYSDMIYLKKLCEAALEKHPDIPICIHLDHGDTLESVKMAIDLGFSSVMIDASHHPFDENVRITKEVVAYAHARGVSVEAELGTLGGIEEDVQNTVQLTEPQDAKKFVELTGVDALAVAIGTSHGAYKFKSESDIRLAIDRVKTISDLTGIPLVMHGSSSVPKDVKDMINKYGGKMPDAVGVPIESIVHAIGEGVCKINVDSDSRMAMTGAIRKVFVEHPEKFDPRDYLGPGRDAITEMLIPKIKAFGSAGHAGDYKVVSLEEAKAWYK
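40 nM FBPA preincubated 10 min at RT with compound (up to 57.5 uM final), then substrate plus GAPDH/TPI/NAD/arsenate coupling and diaphorase/resazurin added. Fluorescence read after 20 min at RT, 525/598 nm.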
LmPK inh: blocks Leishmania mexicana pyruvate kinase activity. Q27686. purified LmPK, Kinase-Glo ATP luminescence, 1 h. Potency, µM (series often up to 57.5 µM), without a hit: at the highest dose activity change, negative = inhibition, hits mostly inhibitors. actives 0.37% (n = 290,000); also: potency is read from the fitted curve at half-maximal effect; % is scaled to controls: 0 for no effect and ±100 for the full control effect
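Purified LmPK (0.1 nM) converted ADP (0.1 mM) to ATP with PEP (0.5 mM) in imidazole buffer pH 7.2 with KCl and MgCl2, 1 h at room temperature. ATP was read by Kinase-Glo luminescence; data normalized to uninhibited and no-enzyme controls.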
CHX counter: counter-screen for Shiga toxin inhibitors: cycloheximide protein synthesis inhibition. cell reporter, cycloheximide protein synthesis inhibition counterscreen. max response, %. actives 12% (n = 300,000); in the data active = max response mostly above about 13%, no sharp cut-off; inactive = mostly below about 14%; also: read at 38.3 µM for the half of the compounds with a filed dose; 0% is about no effect
RE007 growth inh: less growth of the S. pombe RE007 Vpr strain. Potency, µM (series often up to 92.2 µM), for the others: at the top dose activity change, negative = less growth, most hits filed as inhibitors. actives 0.21% (n = 360,000). S. pombe RE007 Vpr strain, BacTiter-Glo ATP luminescence, 24 h; active = well fitted falling curve with a large enough effect; inconclusive = small, poorly fitted or top-dose-only effect; inactive = no such curve, though single readings can be large or run the other way; also: potency is read from the fitted curve at half-maximal effect; % is scaled to controls: 0 for no effect and ±100 for the full control effect; nearly all actives have a fitted effect of over 50% in size
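Fission yeast strain RE007, carrying one chromosomally integrated HIV-1 vpr copy, was seeded at OD 0.01 in PMG+AL medium with 23 nL pinned compound. After 24 h at 30 °C and 99% humidity, viability was read by BacTiter-Glo luminescence.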
Tb PYK inh: inhibitors of Trypanosoma brucei pyruvate kinase. Potency, µM (top dose mostly 76.8 µM), for inactives: top-dose activity, negative = inhibition, usual class: inhibitors. Q57TT1. AID 624173. TbPYK enzyme, Kinase-Glo Plus ATP luminescence, 45 min. actives 0.12% (n = 410,000); also: potency is read from the fitted curve at half-maximal effect; % is scaled to controls: 0 for no effect and ±100 for the full control effect; nearly all actives have a fitted effect of over 50% in size
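Luminescent Kinase-Glo Plus end-point after 45 min room-temperature reaction of T. brucei pyruvate kinase started with 130 uM ADP (final). Buffer TEA 50 mM pH 7.2 with KCl, MgCl2, BSA, Tween-20; titration-based qHTS with fitted concentration-effect curves.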
Shiga inhibitor: inhibitors of Shiga toxin in Vero cells; Vero cells, Shiga toxin protein synthesis inhibition reporter; inhibition, % at 38.7 µM; actives 9.2% (n = 290,000); in the data active = inhibition mostly above about 28%, no sharp cut-off; inactive = mostly below about 43%; also: 0% is about no effect
An asterisk follows results filed as active; u = inconclusive; x = not tested or not shown; [ ] = remark or other dose. Many of the other results were omitted from the sample, so hits are more common in it than they were. Unless noted, calls follow the shape of the dose curve; as a rule, active = well fitted curve in the direction sought with a large enough effect; inconclusive = small, poorly fitted or top-dose-only effect, or another doubt; inactive = no such curve, though single readings can be large; an effect the other way counts as inactive or inconclusive.

SMILES | Giardia FBPA inh | LmPK inh | CHX counter | RE007 growth inh | Tb PYK inh | Shiga inhibitor
CN(C)c1cccc(C(=O)NCCCSc2ccccc2)c1 | 5% | -1% | 37* | -4% | 0% | 47*
O=C(c1sc2ccccc2c1Cl)N1CCC2(CC1)OCCO2 | 2% | 5% | 12* | 0% | -1% | 17
CCC(=O)NCCc1nc2cc(NC(=O)c3ccc(F)cc3)ccc2n1C | -16% | -1% | 43* | 5% | 3% | 89*
Cc1ccccc1Nc1nc(-c2sc(NC(=O)c3ccco3)nc2C)cs1 | u | -14% | 9 | -13% | -3% | 16
COc1ccc(CC(=O)Nc2nc3ccc(F)cc3s2)cc1S(=O)(=O)N1CCOCC1 | 10% | 2% | 40* | 15% | -11% | 70*
COc1ncc2ncc(=O)n(C3CC3)c2n1 | -1% | x | x | x | x | x
COc1ccc(/C=N/Nc2nnc(C)n2N)cc1OC(C)=O | u | 3% | 12* | -14% | 5% | 13
CC(/C=N/NC(=O)C(O)c1ccccc1)=C\c1ccccc1 (configuration not stated) | 1% | -1% | 14* | 15% | 0% | 45*
COC(=O)c1cnc(SCc2ccc(Cl)cc2)n1C | -16% | -4% | 47* | 5% | -11% | 65*
COc1ccc(OCc2cc(C(=O)N(C)C3CCOCC3)no2)c2ccccc12 | u | 1% | 47* | -8% | 1% | 101*
CCCc1nc2ccc(C)cn2c1Cc1ccc(C)cc1 | x | x | x | -13% | -9% | x
CCOc1ccc(N(CC(=O)Nc2ccccc2Cl)S(C)(=O)=O)cc1 | 1% | 1% | 28* | -2% | 0% | 74*
CCOCc1cc(CN2CCCC(CNC(=O)c3ccco3)C2)ccc1OC (configuration not stated) | x | 2% | 0 | -5% | 1% | 14
CCOc1ccc(N(CC(=O)Nc2ccc(C)c(C)c2)S(C)(=O)=O)cc1 | 13% | 7% | 78* | -13% | -9% | 107*
CC(=O)c1ccc(OCc2cc(C(=O)N(C)Cc3ncc(C)[nH]3)no2)cc1 | x | -6% | 3 | -11% | -4% | -6
CC(=O)Nc1cccc(CCc2nc3ccccc3[nH]2)c1 | -6% | -4% | 23* | -20% | -29% | x
N#CC1=C(N)Oc2n[nH]c(-c3cccnc3)c2C1c1ccc([N+](=O)[O-])o1 (configuration not stated) | -20% | 4% | 20* | -25% | -14% | 54
COc1ccc(N2C3=[N+](CC2(C)O)c2ccccc2CC3)cc1 (configuration not stated) | -3% | 4% | 22* | -17% | -7% | 12
Cc1ccc(C(=O)NC(C)C2CC3CCC2C3)c(C)c1 (configuration not stated) | -9% | 1% | 13 | 26% | -1% | 90*
COc1ccc(C(=O)N/N=C\c2ccoc2)cc1 | -3% | -8% | 24 | 10% | -3% | 28
O=C(CSc1nc2ccccc2[nH]1)NCc1ccco1 | -3% | 0% | 29 | -1% | 1% | 65
COCC(C)n1c(SCC(=O)NC(=O)NCc2ccccc2)nc2ccccc2c1=O (configuration not stated) | x | x | x | -9% | -4% | x
COC(=O)c1cc2oc3ccccc3c2n1CC(=O)Nc1ccc(C)cc1C | x | x | x | x | 4% | x
Cc1cs/c(=N\N=C\c2cccc([N+](=O)[O-])c2)n1Cc1ccco1 | 0% | -1% | -2 | -11% | 0% | -9
O=C(Nc1cc2c(cc1Br)OCCO2)c1cccnc1 | x | -10% | 24* | -4% | -6% | 66
SMILES | Giardia FBPA inh | LmPK inh | CHX counter | RE007 growth inh | Tb PYK inh | Shiga inhibitor
O=C(NCCC1=CCCCC1)NC1CCCCC1 | 0% | -4% | 45* | 33% | -6% | 72*
NC(=O)c1nnn(-c2cccc(C(F)(F)F)c2)c1-c1ccccc1 | -1% | 2% | 5 | 24% | 5% | -11
CCOC(=O)c1c(NC(=O)CN2CCN(C(=O)c3ccco3)CC2)sc(C)c1C | x | -6% | -4 | 3% | 0% | -5
COc1ccc2cc(-c3nc(Cl)c4c5c(sc4n3)CCCC5)c(=O)oc2c1 | x | x | x | x | -5% | x
CCCn1c(=N)n(CC(=O)C(C)(C)C)c2ccccc21 | 3% | 6% | -5 | -4% | 3% | -30
CC1=N/C(=C/c2cccnc2)C(=O)O1 | 5% | -3% | 34* | -7% | 4% | 26
O=c1c2ccccc2cnn1Cc1n[nH]c(=S)n1-c1ccc(F)cc1 | -10% | 1% | 1 | 15% | u | 12
